Assay results reported in PubChem BioAssay (EPA / NIEHS).
Records with an inconclusive call do not appear. Where a structure was tested more than once in an assay, its records may differ in their call. Activity calls are given as the source filed them. Rule for the calls, unless noted: active = hit-call score of the fitted dose curve at least 0.9, where 1 is the maximum; inactive = score below 0.9.

Key:
[1] = IUF_NPC1_viability_72hr: Viability Assessment at 72 hours in the Leibniz Research Institute for Environmental Medicine (IUF) Neural Progenitor Cell Proliferation Assay (NPC1) (AID 2284209)
Method in brief: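 Three-day continuous exposure of human neural progenitor spheres under EGF/FGF-driven proliferation; cell viability scored by alamar blue signal versus DMSO.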

[2] = CCTE_Mundy_HCI_Cortical_Synap_Neur_Matur_NeuriteSpotCountPerNeuriteLength: CCTE's Synaptogenesis and Neurite Maturation Assay in rat cortical cells for Neurite Spot Count per Neurite Length, Mundy Lab (AID 2284210)
Method in brief: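 Read-out: synaptophysin puncta counted along MAP2-stained neurites, normalised to neurite length, by automated high-content imaging. Rat cortical cells; AraC DIV 5; chemical dosing DIV 7; termination DIV 12. DMSO baseline.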

[3] = CCTE_Mundy_HCI_Cortical_Synap_Neur_Matur_BPCount: CCTE's Synaptogenesis and Neurite Maturation Assay in rat cortical cells for Branch Point Count, Mundy Lab (AID 2284211)
Method in brief: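 In this multiplexed morphology assay, cortical cells from rat receive chemicals at DIV 7 and are fixed at DIV 12, then immunostained and imaged; branch points are counted, with DMSO as baseline.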

[4] = CCTE_Mundy_HCI_Cortical_NOG_NeuriteLength: CCTE's Neurite Outgrowth Assay in rat cortical cells for Neurite Length, Mundy Lab (AID 2284213);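 for AC50: neurites imaged about 48 to 50 h after chemical exposure began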
Method in brief: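 First, rat primary cortical cells were plated and, 2 h later, given test chemical as a 1/10 dilution. Finally, βIII-tubulin immunostaining enabled automated imaging of neurite length.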

[5] = CCTE_Mundy_HCI_Cortical_Synap_Neur_Matur_SynapseCount: CCTE's Synaptogenesis and Neurite Maturation Assay in rat cortical cells for Synapse Count, Mundy Lab (AID 2284218)
Method in brief: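 Endpoint: synapses/neuron by HCI (synaptophysin puncta on MAP2-labelled neurites, Hoechst nuclei). Rat primary cortical cells, AraC DIV 5, dosed DIV 7, fixed DIV 12; DMSO negative control.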

[6] = CCTE_Mundy_HCI_Cortical_Synap_Neur_Matur_CellBodySpotCount: CCTE's Synaptogenesis and Neurite Maturation Assay in rat cortical cells for Cell Body Spot Count, Mundy Lab (AID 2284223)
Method in brief: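 Synapse number at neuronal cell bodies was quantified as synaptophysin puncta per neuron in rat cortical cultures exposed from DIV 7 to DIV 12. Values were normalised to DMSO.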

[7] = CCTE_Mundy_HCI_hNP1_Pro_ResponderAvgInten: CCTE's Proliferation Assay in human neuroprogenitor cells, Mundy Lab (AID 2284224; active = hit-call score of the fitted dose curve at least 0.9, where 1 is the maximum;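 note: human neural progenitor cells hNP1 derived from WA09 embryonic stem cells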)
Method in brief: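 Proliferation read as average intensity of BrdU-positive cells, imaged at 26.25 h post-dosing: chemical exposure started after 40–44 h culture, BrdU during final 4 h, paraformaldehyde fixation. Positive-direction fit relative to DMSO.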

[8] = UKN2_HCS_IMR90_cell_viability: Viability Assessment in the University of Konstanz (UKN) Leist Lab Neural Crest Cell Migration Assay in human induced IMR90 Pluripotent Stem Cells (UKN2) (AID 2284233);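 note: cells exposed to compound for 24 h after a 24 h migration phase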
Method in brief: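 Viability read as calcein-AM fluorescence by high-content imaging, Hoechst co-stain, 30 min. Human iPSC (IMR90) neural crest cells had migrated 24 h into stopper-defined gaps before 24 h chemical exposure. Fitted bidirectionally relative to DMSO.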

[9] = BSK_BT_PBMCCytotoxicity: PBMC Cytotoxicity Assessment in the BioMAP Diversity Plus: BT Assay (AID 2284225); conditions: primary human B cells with PBMC;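 note: PBMC viability measured by Alamar Blue dye reduction fluorescence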
Method in brief: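 Primary human co-culture of B cells and PBMC, pre-dosed 1 h then activated with SEB and TSST-1. Cytotoxicity is taken from Alamar Blue dye reduction, added for 6 h at the end of a 90 h incubation.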

[10] = read-out: Secreted IgG (sIgG), gene 3500; test: BSK_BT_sIgG: BioMAP Diversity Plus: BT Assay for Secreted IgG (sIgG) Biomarker Activity (AID 2284226); conditions: primary human B cells with PBMC
Method in brief: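 In this multiplexed co-culture system, ELISA quantifies sIgG 24 h post-treatment. Endpoint analysis uses positive fitting direction, DMSO negative control.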

[11] = BSK_BT_Bcell_Proliferation: Viability Assessment in the BioMAP Diversity Plus: BT Assay for B cell Proliferation (AID 2284227); conditions: primary human B cells with PBMC
Method in brief: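 Using a human primary B cell–PBMC co-culture, the assay measures total protein by sulforhodamine B absorbance as a gauge of proliferation after 72 h. Analysis followed the positive fitting direction with DMSO as baseline.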

[12] = read-out: Interleukin 6 (IL6), IL6 (gene 3569); test: BSK_BT_xIL6: BioMAP Diversity Plus: BT Assay for Interleukin 6 (IL6) Biomarker Activity (AID 2284228); conditions: primary human B cells with PBMC
Method in brief: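 Chemical added to human B cell/PBMC co-culture → 24 h → supernatant IL-6 by Luminex xMAP → fit vs DMSO baseline, upward direction.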

[13] = read-out: Interleukin 17A (IL17A), IL17A (gene 3605); test: BSK_BT_xIL17A: BioMAP Diversity Plus: BT Assay for Interleukin 17A (IL17A) Biomarker Activity (AID 2284229); conditions: primary human B cells with PBMC
Method in brief: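 Chemicals were added to a human B cell and PBMC co-culture. After 24 h, secreted IL-17A was measured with Luminex xMAP. Curves were fitted in the positive direction, with DMSO wells as baseline.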

[14] = read-out: Tumor necrosis factor (Homo sapiens) (UniProt P01375); test: BSK_BT_xTNFa: BioMAP Diversity Plus: BT Assay for Tumor necrosis factor alpha (TNF-alpha) Biomarker Activity (AID 2284230); conditions: primary human B cells with PBMC
Method in brief: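 Endpoint derived in the positive direction versus DMSO vehicle. Cells: B cells together with PBMC, exposed 24 h before TNF-alpha in the medium was read on the Luminex xMAP platform.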

[15] = read-out: Vascular cell adhesion molecule 1 (VCAM1), VCAM1 (gene 7412); test: BSK_MyoF_VCAM1: BioMAP Diversity Plus: MyoF Assay for Vascular cell adhesion molecule 1 (VCAM1) Biomarker Activity (AID 2284231); conditions: primary human lung fibroblasts
Method in brief: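 Steps: fibroblasts from human lung exposed to compound; biomarker quantified by ELISA at 24 h; values analysed for upward change over the DMSO baseline.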

[16] = UKN4_HCS_LUHMES_cell_viability: Viability Assessment in the University of Konstanz (UKN) Leist Lab Neurite Outgrowth Assay in human LUHMES cells (UKN4) (AID 2284232)
Method in brief: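 Measured in replated, 2-day-differentiated LUHMES cells treated 24 h; stained 30 min with H-33342 and calcein-AM before high-content imaging.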

[17] = TAMU_PeakParms_SingleDonor1434_Chronotropy: Texas A&M University (TAMU) 1.5-hr Human Induced Pluripotent Stem Cell (iPSC)-derived Cardiomyocytes Calcium (Ca+2) Flux Assay for Cardiotoxicity: Chronotropy (changes in peak frequency) (AID 2284217); conditions: actives raise or lower the signal
Method in brief: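 Using fluorescent Ca2+ flux, average beats per second are measured in human iPSC-derived cardiomyocytes treated 90 min (0.5% DMSO vehicle, 0.2–100 uM). Non-beating data points are removed; activity is modeled in both directions relative to DMSO controls.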

[18] = CCTE_Mundy_HCI_hN2_NOG_NeuriteCount: CCTE's Neurite Outgrowth Assay in human hN2 cells for Neurite Count, Mundy Lab (AID 2284219; active = hit-call score of the fitted dose curve at least 0.9, where 1 is the maximum)
Method in brief: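 In this morphology assay, hNP1-derived neurons received test chemical 2 h post-plating and were fixed two days later in warm paraformaldehyde/sucrose containing Hoechst 33342. Neurites, labelled by rabbit anti-βIII-tubulin (1:800) and Alexa Fluor-488 (1:500), were counted automatically.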

[19] = CCTE_Mundy_HCI_hN2_NOG_NeuriteLength: CCTE's Neurite Outgrowth Assay in human hN2 cells for Neurite Length, Mundy Lab (AID 2284220; active = hit-call score of the fitted dose curve at least 0.9, where 1 is the maximum)
Method in brief: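 Read-out is neurite length from high-content imaging of βIII-tubulin/Alexa Fluor-488-labelled neurons, referenced to DMSO controls.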

[20] = CCTE_Mundy_HCI_hN2_NOG_NeuronCount: CCTE's Neurite Outgrowth Assay in human hN2 cells for Neuron Count, Mundy Lab (AID 2284221; active = hit-call score of the fitted dose curve at least 0.9, where 1 is the maximum)
Method in brief: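 Read-out is the number of betaIII-tubulin-positive neurons imaged by automated high-content analysis, with DMSO as negative control.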

Measured: AC50

Tumor necrosis factor (Homo sapiens), sequence (P01375 whole entry, looked up): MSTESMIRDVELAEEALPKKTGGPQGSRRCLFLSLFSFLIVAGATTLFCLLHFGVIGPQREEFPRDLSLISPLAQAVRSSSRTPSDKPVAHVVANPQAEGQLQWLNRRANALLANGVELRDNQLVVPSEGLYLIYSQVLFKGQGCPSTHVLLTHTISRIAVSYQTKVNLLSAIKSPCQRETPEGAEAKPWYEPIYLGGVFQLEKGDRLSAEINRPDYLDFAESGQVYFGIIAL

C=C(C)CN(CC)c1c([N+](=O)[O-])cc(C(F)(F)F)cc1[N+](=O)[O-]
inactive: [1]
active: [2] 6.36 µM | [3] 6.23 µM | [4] 32.4 µM | [5] 4.72 µM | [6] 5.33 µM | [7] 19 µM | [8] 121 µM

COCC(C)N(C(=O)CCl)c1c(C)csc1C (stereo not given)
inactive: [9] | [11] | [12] | [14]
active: [10] 13.5 µM | [13] 20 µM | [15] 20 µM

COP(=S)(OC)SCn1nnc2ccccc2c1=O
active: [8] 32.2 µM
inactive: [1] | [2] | [3] | [4] | [5] | [6] | [16]

CN/C(=N\[N+](=O)[O-])NCc1cnc(Cl)s1
inactive: [1] | [2] | [3] | [4] | [5] | [6]

CCCCC(C#N)(Cn1cncn1)c1ccc(Cl)cc1 (stereo not given)
inactive: [17]

COP(=O)(OC)O/C(C)=C/C(=O)N(C)C
inactive: [2] | [3] | [4] | [5] | [6] | [7]

O=C(Nc1ccccc1-c1ccc(Cl)cc1)c1cccnc1Cl
inactive: [1] | [2] | [3] | [4] | [5] | [6] | [7] | [8]

CCNC(=O)NC(=O)C(C#N)=NOC
inactive: [1] | [2] | [3] | [4] | [6]
active: [5] 0.0179 µM

CC(C)(C)C(=O)C(Oc1ccc(Cl)cc1)n1cncn1 (stereo not given)
active: [3] 9.82 µM | [5] 6.09 µM
inactive: [1] | [2] | [4] | [6] | [8]

N#CN=C1SCCN1Cc1ccc(Cl)nc1
inactive: [1] | [2] | [3] | [4] | [5] | [6] | [7]

CCSC(=O)N1CCCCCC1
inactive: [1] | [2] | [4] | [5] | [6] | [8]

CCN(CC)c1nc(C)cc(OP(=S)(OC)OC)n1
active: [3] 67.1 µM | [4] 88.7 µM | [18] 72.4 µM | [19] 60.7 µM | [20] 50 µM | [7] 89.2 µM
inactive: [2] | [5] | [6]

CS(=O)(=O)c1cc(C(F)(F)F)ccc1C(=O)c1cnoc1C1CC1
inactive: [1] | [2] | [3] | [4] | [5] | [6] | [7] | [8]

CNC(=O)Oc1cccc2ccccc12
inactive: [1] | [2] | [3] | [4] | [17] | [5] | [6]

CC1(C)C(C=C(Cl)Cl)C1C(=O)OC(C#N)c1cccc(Oc2ccccc2)c1 (stereo not given)
active: [3] 0.00451 µM
inactive: [1] | [2] | [4] | [5] | [6]

Cc1c(COC(=O)[C@@H]2[C@H](/C=C(\Cl)C(F)(F)F)C2(C)C)cccc1-c1ccccc1
active: [2] 3.2 µM | [3] 2.71 µM | [4] 26.9 µM | [5] 3.14 µM | [6] 3.12 µM | [7] 3.68 µM
inactive: [1] | [8]

COC(=O)N(C(=O)N1CO[C@@]2(C(=O)OC)Cc3cc(Cl)ccc3C2=N1)c1ccc(OC(F)(F)F)cc1
active: [8] 33.1 µM
inactive: [1] | [2] | [3] | [4] | [5] | [6] | [7]

O=C1C2CC=CCC2C(=O)N1SC(Cl)(Cl)Cl (stereo not given)
inactive: [17]

CS(=O)(=O)c1ccc(C(=O)C2C(=O)CCCC2=O)c([N+](=O)[O-])c1
inactive: [1] | [2] | [3] | [4] | [5] | [6] | [8]

CO/N=C(/C1=NOCCO1)c1ccccc1Oc1ncnc(Oc2ccccc2Cl)c1F
active: [2] 3.03 µM | [3] 7.61 µM | [4] 2.74 µM | [5] 2.75 µM | [6] 3.26 µM
inactive: [1] | [7] | [8]

CCOP(=O)(OCC)Oc1nc(Cl)c(Cl)cc1Cl
active: [18] 50 µM | [19] 38.4 µM | [20] 50 µM | [7] 73.7 µM | [16] 65.1 µM | [8] 3.19 µM
inactive: [1] | [2] | [3] | [4] | [5] | [6] | [7]
